High-throughput results from PubChem.
Sampled rows, rich in hits. Any-hit rate of the full collection: about 8.3%.
Gal4-VP16 FLuc – Gal4-VP16 reporter inhibition counter-screen; 310,000 compounds, 3.5% hits; Potency, µM (titrated, usually from 53.6 µM), without a hit: top-dose activity, negative = inhibition, actives largely listed as inhibitors; Drosophila S2 Gal4-VP16 UAS-luciferase, luminescence, 20 h;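 also: Gal4-VP16 expression switched on by copper sulfate through the metallothionein promoter; potency is read from the fitted curve at half-maximal effect; % is scaled to controls: 0 for no effect and ±100 for the full control effect; nearly all actives have a fitted effect of over 50% in size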
SW480 rereplic – induces DNA re-replication in SW480 colon adenocarcinoma cells; SW480 DNA re-replication, Hoechst DNA content imaging, 48 h; Potency, µM (top dose mostly 46.1 µM), inactives show at the highest dose re-replication activation, actives largely listed as activators; 340,000 compounds, 1.8% hits; AID 624297; also: potency is read from the fitted curve at half-maximal effect; % of control where 0% means no effect; nearly all actives have a fitted effect of over 55% in size
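Readout is total intensity of Hoechst-stained nuclei, excited at 405 nm and collected at 500-530 nm. Compound treatment lasted 48 hr at 37 C in 5% CO2 before staining.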
RORgamma inh – blocks mouse ROR gamma transcriptional activity | P51450 | Drosophila S2 Gal4-RORgamma UAS-luciferase reporter, 20 h | Potency, µM (titrated, usually from 53.6 µM), for the others: at the highest dose activity change, negative = inhibition, usual class: inhibitors | 310,000 compounds, 5.4% hits; also: potency is read from the fitted curve at half-maximal effect; % is scaled to controls: 0 for no effect and ±100 for the full control effect; nearly all actives have a fitted effect of over 60% in size
Target sequence (P51450 whole entry, looked up, the tested form may be a part): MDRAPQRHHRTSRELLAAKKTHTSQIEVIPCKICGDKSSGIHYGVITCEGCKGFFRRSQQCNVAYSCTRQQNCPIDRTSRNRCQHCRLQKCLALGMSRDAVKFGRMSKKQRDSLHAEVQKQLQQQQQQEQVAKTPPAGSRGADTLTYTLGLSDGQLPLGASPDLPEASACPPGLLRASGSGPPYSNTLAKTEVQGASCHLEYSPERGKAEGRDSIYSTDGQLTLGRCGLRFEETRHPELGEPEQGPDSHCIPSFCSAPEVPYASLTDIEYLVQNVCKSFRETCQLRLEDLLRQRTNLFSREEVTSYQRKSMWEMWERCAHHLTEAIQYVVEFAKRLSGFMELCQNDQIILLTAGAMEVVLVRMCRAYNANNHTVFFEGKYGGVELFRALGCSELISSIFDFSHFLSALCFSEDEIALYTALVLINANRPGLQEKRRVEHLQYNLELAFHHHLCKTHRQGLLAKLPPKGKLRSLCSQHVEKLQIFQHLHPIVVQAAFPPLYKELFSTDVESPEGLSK
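Compounds are pin-transferred onto Drosophila Schneider cells expressing a copper-inducible Gal4–ROR gamma transactivation domain fusion. After 1 hr, copper sulfate is added to 700 uM final; luciferase is read 20 hr later.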
Giardia kill – Giardia lamblia killing | Giardia lamblia trophozoite viability | activity change, % at 7.66 µM, hits read low | 340,000 compounds, 0.15% hits; in the data active = activity change below about -80%; inconclusive = between about -30% and that limit;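 also: parasites exposed to compound for two days anaerobically before the ATP read; % is scaled to controls: 0 for no effect and ±100 for the full control effect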
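Killing of trophozoites was scored by loss of ATP luminescence after a 48 hrs anaerobic exposure to compounds at 37 deg C, using 100 cells per well.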
Chronic BCR inh – blocks chronic active B-cell receptor signaling | ABC-DLBCL IkBa-CBG/CBR reporter, luminescence ratio, 4 h | AID 493014 | 340,000 compounds, 0.05% hits | Potency, µM (doses to about 46.1 µM), for the others: at the highest dose activity change, negative = inhibition, most hits filed as inhibitors; active = well fitted inhibition curve with a large enough effect in the signal ratio, with a control signal flat, not every such curve was filed as active; inconclusive = small, poorly fitted or top-dose-only effect, or effect the other way, or a change in a side signal; the % refers to the signal ratio;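 also: potency is read from the fitted curve at half-maximal effect; plate controls were basal doxycycline-induced cells for no effect and cells given 10 µM MG132 for full effect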
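TMD8 ABC-DLBCL cells carrying doxycycline-inducible green luciferase fused to IkappaBalpha plus unfused red luciferase were exposed to compounds (up to 46 uM) for 4 hrs at 37C. Activity came from the overlap-corrected green/red luminescence ratio.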
MCF10A rerep – DNA re-replication induction in MCF 10a cells. MCF 10A DNA re-replication, Hoechst nuclear intensity, 48 h. 350,000 compounds, 2.9% hits. Potency, µM (highest dose often 46.1 µM), without a hit: at the highest dose activity, positive = re-replication, actives largely listed as activators. AID 624296; also: potency is read from the fitted curve at half-maximal effect; % of control where 0% means no effect; nearly all actives have a fitted effect of over 50% in size
Active calls of the source: *; ! = not confirmed by another sample; [ ] = dose if it differs, or a comment. Unless noted, calls follow the shape of the dose curve; as a rule, active = well fitted curve in the direction sought with a large enough effect; inconclusive = small, poorly fitted or top-dose-only effect, or another doubt; inactive = no such curve, though single readings can be large; an effect the other way counts as inactive or inconclusive.

Screening COC(=O)[C@@H]1C[C@H](OC(C)=O)C(=O)[C@H]2[C@@]1(C)CC[C@H]1C(=O)O[C@H](c3ccoc3)C[C@]21C returned Gal4-VP16 FLuc -19.6% and RORgamma inh 24.0%.
C[N+]12CCC(CC1)[C@@H](OC(=O)C(O)(c1ccccc1)c1ccccc1)C2 was read as Gal4-VP16 FLuc -1.1%[17 µM], SW480 rereplic -4.6%[20.6 µM], RORgamma inh -1.7%[2.98 µM] and MCF10A rerep -5.4%[20.6 µM].
CCN(CC)C(=O)c1c(C)[nH]c(=S)c(C#N)c1-c1ccco1 was read as Gal4-VP16 FLuc -23.7%[10 µM], SW480 rereplic inconclusive, RORgamma inh inconclusive, Giardia kill -8.6, Chronic BCR inh 4.6% and MCF10A rerep inconclusive.
For O=[N+]([O-])c1ccc(NCCO)c2ncccc12 the results were Gal4-VP16 FLuc 0.2%, SW480 rereplic -16.0%, RORgamma inh -15.9%, Giardia kill 19.4, Chronic BCR inh -7.3% and MCF10A rerep -0.6%.
COC(=O)c1sccc1NC(=O)c1ccc(C#N)cc1 was read as Gal4-VP16 FLuc -8.9%, SW480 rereplic inconclusive, RORgamma inh 17.8%, Giardia kill -21.8, Chronic BCR inh 4.5% and MCF10A rerep 5.0%.
Screening O=[N+]([O-])/C=C/c1c(Cl)cccc1Cl returned SW480 rereplic 6.51µM*, Giardia kill 0.6 and MCF10A rerep 3.66µM*.
`Cc1[nH]nc2ccc(-c3cncc(OC[C@@H](N)Cc4c[nH]c5ccccc45)c3)cc12` gave SW480 rereplic inconclusive, Giardia kill -8.3 and MCF10A rerep 2.31µM*.
For c1ccc(-c2ccc(C(c3ccccc3)n3ccnc3)cc2)cc1 (stereo not given) the results were Gal4-VP16 FLuc inconclusive, SW480 rereplic inconclusive, RORgamma inh 10µM*!, Giardia kill -0.8, Chronic BCR inh 7.4% and MCF10A rerep 10.3µM*.
For Cn1ccc(NC(=O)CCl)n1 the results were Gal4-VP16 FLuc 4.47µM*, SW480 rereplic 19.8%, RORgamma inh 5.01µM*, Giardia kill 6.9, Chronic BCR inh inconclusive and MCF10A rerep 14.5%.
Screening CC(C)(C)C(=O)NC(=S)NNC(=O)c1ccc(Cl)cc1Cl returned Gal4-VP16 FLuc inconclusive, SW480 rereplic inconclusive, RORgamma inh 2µM*, Giardia kill 2.1, Chronic BCR inh inconclusive and MCF10A rerep 12.9%.
Screening Cc1sc2ncnc(N3CCC(C(=O)Nc4ccc(C#N)c(Cl)c4)CC3)c2c1C returned SW480 rereplic 0.0%, Giardia kill -7.8, Chronic BCR inh -5.6% and MCF10A rerep 13µM*.
`O=C1NC(=O)N(Cc2ccco2)C(=O)/C1=C\c1cccn1CCOc1ccc(Cl)cc1` gave Gal4-VP16 FLuc inconclusive, SW480 rereplic 0.3%, RORgamma inh -11.9%, Giardia kill -1.7, Chronic BCR inh inconclusive and MCF10A rerep inconclusive.
Cc1cc(NC(=O)CCl)nn1C was read as Gal4-VP16 FLuc inconclusive, SW480 rereplic inconclusive, RORgamma inh -11.2%, Giardia kill -11.5, Chronic BCR inh inconclusive and MCF10A rerep inconclusive.
CC[C@H]1CN(C)C[C@@]2(C(=O)OC)Cc3c([nH]c4ccccc34)C(=O)C[C@@H]12 was read as SW480 rereplic -41.5%, Giardia kill -10.3 and MCF10A rerep -32.3%.
O=C(Cn1c(=O)oc2ccccc21)NCCc1ccccc1 was read as Gal4-VP16 FLuc -2.4%, SW480 rereplic -4.4%, RORgamma inh -7.1%, Giardia kill 3.0, Chronic BCR inh inconclusive and MCF10A rerep -24.8%.
`COC(=O)C1=C(c2ccc(F)cc2OCc2ccccc2)C[C@@H]2CC[C@H]1N2C(=O)NCc1cccc(C(F)(F)F)c1` gave SW480 rereplic 0.7%, Giardia kill 4.2, Chronic BCR inh -7.4% and MCF10A rerep 3.26µM*.
`COc1cc2c(cc1O)C[C@H]1NCCc3cc4c(c-2c31)OCO4` gave Gal4-VP16 FLuc inconclusive, SW480 rereplic inconclusive, RORgamma inh 10µM*, Giardia kill 2.8, Chronic BCR inh 2.6% and MCF10A rerep 18.4µM*.
`O=C(O)c1ccccc1-c1c2cc(Br)c(=O)cc-2oc2[c]([Hg])c(O)c(Br)cc12` gave Gal4-VP16 FLuc 17.8µM*!, SW480 rereplic -14.9%[20.6 µM], RORgamma inh inconclusive and MCF10A rerep 0.1%[20.6 µM].
CCOC(=O)C1CCN(/C=C2/C(=O)NC(=O)N(c3ccc(OCC)cc3)C2=O)CC1 was read as Gal4-VP16 FLuc -4.1%, SW480 rereplic 1.3%, RORgamma inh -6.8%, Giardia kill 8.4, Chronic BCR inh -5.3% and MCF10A rerep 5.8µM*.
CCOC(=O)c1ncn2c1CN(C)C(=O)c1cc(F)ccc1-2 was read as Gal4-VP16 FLuc -3.5%, SW480 rereplic -33.3%, RORgamma inh inconclusive, Giardia kill -29.4, Chronic BCR inh inconclusive and MCF10A rerep 2.8%.
For c1ccc(C(c2ccccc2)c2cccnc2)cc1 the results were SW480 rereplic 4.8%, Giardia kill 8.3 and MCF10A rerep 6.9%.
For O=C1NC(=S)NC(=O)C1=Cc1cccn1-c1ccc(O)cc1 the results were Gal4-VP16 FLuc 8.91µM*, SW480 rereplic -10.0%, RORgamma inh 2.82µM*, Giardia kill -3.3, Chronic BCR inh inconclusive and MCF10A rerep inconclusive.
For CC(C)(C)c1ccc(-c2n[nH]c(=S)n2CCCN2CCOCC2)cc1 the results were Gal4-VP16 FLuc -25.6%, SW480 rereplic -2.0%, RORgamma inh 7.94µM*, Giardia kill 1.8, Chronic BCR inh 9.2% and MCF10A rerep 0.1%.
For O=c1nc(/C=C/c2ccc(Cl)cc2Cl)cc(C(F)(F)F)[nH]1 the results were Gal4-VP16 FLuc inconclusive, SW480 rereplic -9.2%, RORgamma inh inconclusive, Giardia kill 8.4, Chronic BCR inh inconclusive and MCF10A rerep 6.51µM*.
CN1CCCCC1Cn1cc(C(=O)c2cc([N+](=O)[O-])ccc2I)c2ccccc21 (stereo not given) was read as Gal4-VP16 FLuc 0.9% and RORgamma inh 24.0%.
Screening Cc1ccc(N2C(=O)NC(=O)C3(Cc4ccccc4N4CCCC43)C2=O)cc1 (stereo not given) returned Gal4-VP16 FLuc -1.5%, SW480 rereplic -0.6%, RORgamma inh -0.2%, Giardia kill 16.9, Chronic BCR inh 8.4% and MCF10A rerep 5.9%.
`C=CC[C@]1(O)CCC2C3CCC4=CCCCC4C3CCC21C` (stereo not given in full) gave Gal4-VP16 FLuc 1.7%, SW480 rereplic 5.2%, RORgamma inh -39.3% and MCF10A rerep 18.8µM*.
For COc1ccc(S(=O)(=O)N2c3ccc(F)cc3CCC2C)cc1 (stereo not given) the results were SW480 rereplic inconclusive, Giardia kill 34.6 and MCF10A rerep 0.92µM*.
`CCC(C)C1N=C(c2ccccc2)c2cc(Cl)ccc2N(CC(=O)NCc2ccco2)C1=O` (stereo not given) gave Gal4-VP16 FLuc -22.0%, SW480 rereplic -13.7%, RORgamma inh 13.3%, Giardia kill -6.6, Chronic BCR inh 4.3% and MCF10A rerep -10.3%.
For Cc1ccc(-c2cc(NC(=O)c3ccccc3)on2)cc1 the results were Gal4-VP16 FLuc 7.3%, SW480 rereplic 0.1%, RORgamma inh -20.1%, Giardia kill -18.0, Chronic BCR inh -8.2% and MCF10A rerep inconclusive.
